# Data published in the supplement of paper PMC3334620.
# Over roughly 33,000 sequences, “E-score (-0.5 to 0.5)” has its median near -0.036; the highest 2% begin near 0.37. This excerpt belongs to a sample that is enriched for the highest values.
# Target: T1, Yer064c (UniProt P40041)
# T1 sequence: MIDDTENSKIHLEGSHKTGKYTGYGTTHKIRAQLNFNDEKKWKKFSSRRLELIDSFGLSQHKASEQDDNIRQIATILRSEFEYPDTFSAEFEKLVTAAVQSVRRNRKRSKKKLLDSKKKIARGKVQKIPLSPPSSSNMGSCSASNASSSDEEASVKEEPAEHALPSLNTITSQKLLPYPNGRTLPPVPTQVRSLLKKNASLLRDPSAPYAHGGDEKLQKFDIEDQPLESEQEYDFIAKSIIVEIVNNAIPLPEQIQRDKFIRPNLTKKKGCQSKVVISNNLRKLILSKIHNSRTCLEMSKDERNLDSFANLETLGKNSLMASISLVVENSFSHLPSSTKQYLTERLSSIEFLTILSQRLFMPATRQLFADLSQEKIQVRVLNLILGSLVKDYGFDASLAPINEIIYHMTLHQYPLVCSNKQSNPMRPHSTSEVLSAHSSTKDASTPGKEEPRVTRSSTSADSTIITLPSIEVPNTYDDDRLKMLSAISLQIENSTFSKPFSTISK
# Experiment: PBM E-score (8-mer binding enrichment) (E-score (-0.5 to 0.5)); higher = stronger / more preferred TF binding
# Conditions: protein concentration: 200 nM; construct: GST-full length
# Experimental: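 Universal 'all 10-mer' protein binding microarrays (Agilent AMADID 015681) probed with GST-tagged S. cerevisiae TFs (full-length or DBD) made by in vitro transcription/translation (PURExpress), about 100-200 nM. Bound TF was detected with fluorescent anti-GST. Each ungapped 8-mer (which stands for itself and its reverse complement) is scored by the PBM enrichment score (E-score), a modified Wilcoxon-Mann-Whitney statistic from -0.5 to +0.5, computed with the Universal PBM Analysis Suite. Scale: above 0.35 generally sequence-specific binding.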
row,Sequence,PBM E-score
1,ATTGGTTG,-0.0268
2,ACACATTG,0.0326
3,CTGACCCC,-0.221
4,TAGAGTAA,0.0416
5,AGGGAGTG,-0.175
6,AGAATCAG,0.325
7,AGTCATTC,0.482
8,ATGGCTTC,0.156
9,ACCGCGGG,0.0814
10,AGTCAACC,0.442
11,GGCTATCA,-0.11
12,AGCGCCGA,-0.00218
13,GAACCGTC,-0.209
14,CGGTACAG,-0.12
15,CACTAAAC,0.108
16,CTAAGTAA,0.204
17,CATCACCG,0.156
18,CCGGACTA,0.103
19,ATGAATCA,0.48
20,AAATGACG,0.0769
21,ACCTTCGA,0.00431
22,CATCATGC,0.0857
23,AGGGAGTA,0.0389
24,CAAACCGC,-0.0599
25,ACAACTCT,0.175

row,Sequence,PBM E-score
1,TGATTCAA,0.466
2,ACAGAGTA,0.0495
3,ATGATACA,0.246
4,CTGATTGA,0.305
5,ATGTTATA,-0.0918
6,CTCTCGGA,0.144
7,CACTCTAA,0.149
8,AGATCTCA,0.0373
9,ACACTTTC,-0.0867
10,GGAGACCA,-0.176
11,AATGTGTA,0.222
12,CAATTGCG,-0.0914
13,CATAATCG,0.109
14,CAATCAGC,0.317
15,CCACTCAG,0.0632
16,GTTAATCA,0.451
17,AACGTGGC,-0.0783
18,GAGACACA,0.288
19,CGCTCCCG,0.17
20,GGCAGTGA,0.0347
21,AAGACTTG,0.165
22,CTGGGCTA,-0.161
23,CTGAGTAA,0.204
24,CGATTACA,0.101
25,ATGGATGG,-0.0396

row,Sequence,PBM E-score
1,CCGACTCC,0.339
2,GTCTTGTA,0.0119
3,CCTCACTC,-0.077
4,TGTGCTAA,0.0249
5,ATGTATTA,0.0655
6,ACGGAGTC,0.431
7,AAGTTTCT,0.0369
8,CTAGCACA,-0.147
9,AGCGCATC,-0.0879
10,CCGACTAC,0.325
11,CATTCACC,-0.166
12,CTACTAAA,0.00127
13,TATTCAAA,0.135
14,CCGACTGA,0.192
15,GACGACTA,0.415
16,AAGATTTA,0.136
17,GACGACGA,0.00788
18,GATAATAA,-0.0817
19,ACATGACG,-0.00033
20,AATGACGA,0.0304
21,CCTGAGTC,0.461
22,AGAAGACT,0.368
23,CTGGAGAC,-0.0698
24,AGAAGTCC,-0.056
25,CCTATAGC,-0.178

row,Sequence,PBM E-score
1,GGGCAAGA,-0.0907
2,ACTCATAG,0.385
3,CAAGACGC,-0.166
4,CCATCATA,-0.0232
5,AACGAGTA,0.171
6,ATTTGTCG,-0.0532
7,GCAGATGC,-0.257
8,GGTACTCA,0.381
9,TAGATGAA,0.00973
10,AGCATTAA,0.0916
11,CACTACGA,0.0996
12,ACCGGAGA,-0.00273
13,ATGATTCC,0.456
14,TATTCCAA,-0.0766
15,CTAGTCAA,0.383
16,AGGTGACT,0.484
17,AGACTCAC,0.457
18,CGAGTCCC,0.24
19,CCACAAAG,-0.0168
20,AGTCCTAT,0.306
21,ACTGCGAC,0.228
22,ACCCTGCC,-0.154
23,ATATCCAC,-0.0172
24,CATCACAC,0.0825
25,ATAATCAG,0.33

row,Sequence,PBM E-score
1,CACGAGTA,0.0787
2,AGTCGCTA,0.371
3,ACTGACAC,0.0326
4,AAGGGTGT,-0.00845
5,ATTGTACA,0.0112
6,AAGTGATC,0.103
7,ATAATCCC,-0.227
8,ACGGCCTG,-0.12
9,ACAGTCAG,0.378
10,GACTCAGA,0.458
11,AATCACGA,0.347
12,GGCAATCA,0.283
13,CTAGTAGA,0.0545
14,GACTAACA,0.449
15,ATGGAAAG,-0.0473
16,GACGGCCC,-0.375
17,CAGTCAAA,0.254
18,CTCAATCA,0.402
19,TCGTCACA,-0.0543
20,TCTAGTAA,-0.0245
21,GCGAGTCA,0.485
22,TTGTCAAA,0.0143
23,CATAGTCA,0.466
24,CCTCATTA,0.0877
25,CAGGAGTC,0.394

row,Sequence,PBM E-score
1,CAGGACCC,-0.208
2,TCAAAAAA,0.16
3,GCTAGTTA,0.00744
4,CTGCTAGA,0.00564
5,CGGTTTAG,-0.1
6,CAACACAC,0.0236
7,CGCTTCCA,-0.24
8,ATCCGAAT,0.0995
9,AGTGAGTA,0.355
10,AAAGTGCC,-0.0752
11,CTCTTTGC,-0.0733
12,CTCACAAA,0.232
13,AGCGTTAG,-0.0809
14,AATATTGT,0.0413
15,CCTGGGAC,-0.363
16,AGACTACG,0.322
17,AAAGAGTC,0.437
18,AAAGACCA,-0.029
19,AACGTCCG,-0.343
20,CACTTGCG,-0.0335
21,ATAGGTCC,-0.0251
22,CTCAAATC,0.158
23,CGTCGTGC,-0.106
24,ACAGGGCA,-0.128
25,GAAAGTTA,0.137

row,Sequence,PBM E-score
1,AACTGAAC,-0.119
2,CCTGACTA,0.461
3,GACTATTA,0.379
4,ATGATTGC,0.375
5,ATCAATCC,-0.0246
6,AGTCAAAC,0.35
7,AGTCGTGG,0.373
8,GACTATCC,0.404
9,ACGCCGCT,-0.119
10,CCTCATGA,0.16
11,AACAGCAG,-0.26
12,ACTAATCG,0.226
13,ATTTAGGG,-0.0441
14,CATCACTA,0.0474
15,AGTAAAAG,0.0408
16,GGACTACC,0.284
17,GATTATGA,0.38
18,AGGGCTGC,-0.346
19,ACTTGACT,0.412
20,CCGTCATA,0.0861
21,AAGTCACT,0.399
22,ATATTGGC,-0.228
